The source made the active and inactive calls.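 The calls were made as follows, unless noted: active = inhibition at or above 50% at 10 µM; inactive = inhibition below 50%.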
Target: Alpha-2C adrenergic receptor (Homo sapiens) (UniProt P18825)
Test: compounds altering alpha2C-coupled GIRK flux – cell-based, HEK293 alpha2C/GIRK1/2, thallium flux, primary screen (AID 624;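 active = fluorescence slope after compound addition differing from the mean of all screened samples at 99.7% confidence, in either direction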;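 also: slope of fluorescence ratio to pre-addition baseline per second over 15 to 24 s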)
Details: thallium flux BTC fluorescence, at 10 µM, actives lie on both sides

Alpha-2C adrenergic receptor (Homo sapiens), sequence (P18825 whole entry, looked up): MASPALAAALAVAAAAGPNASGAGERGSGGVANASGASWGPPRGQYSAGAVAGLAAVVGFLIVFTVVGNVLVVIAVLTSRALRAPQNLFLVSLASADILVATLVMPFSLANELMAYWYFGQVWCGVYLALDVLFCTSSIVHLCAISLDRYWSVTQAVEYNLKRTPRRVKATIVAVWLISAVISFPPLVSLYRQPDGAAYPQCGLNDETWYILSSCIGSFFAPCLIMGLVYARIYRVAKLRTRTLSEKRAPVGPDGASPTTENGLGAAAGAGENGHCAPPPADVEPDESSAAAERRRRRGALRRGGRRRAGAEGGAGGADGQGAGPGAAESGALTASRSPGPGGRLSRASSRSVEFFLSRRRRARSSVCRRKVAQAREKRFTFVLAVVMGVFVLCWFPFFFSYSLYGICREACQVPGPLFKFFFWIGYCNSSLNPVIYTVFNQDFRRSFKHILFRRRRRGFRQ

slope, inactive:
O=C(CCn1c(=O)c2ccccc2n(CC(=O)NCCC2=CCCCC2)c1=O)NCc1ccco1 0.00599
CCOC(=O)N1CCC(n2c(SCC(=O)NCc3ccco3)nc3ccsc3c2=O)CC1 0.00588
CCOC(=O)N1CCC(NC(=O)c2ccc3c(c2)N(CC)CCS3)CC1 0.00586
CC(=O)NC1(C(F)(F)F)NC(=O)N(CC(C)C)C1=O (stereo not given) 0.00596
COc1ccc(CCn2c(-c3ccco3)nc3ccccc3c2=O)cc1OC 0.00555
CCCC(=O)Nc1cc(-c2nnc(OC)c3ccccc23)ccc1N1CCOCC1 0.00489
O=c1oc2ccccc2c(O)c1CN1CCCCC1 0.00535
Nc1nc(N2CCN(C/C=C/c3ccccc3)CC2)nc2ccccc12 0.00297
Cc1ccc(-c2cn3cccnc3n2)cc1NC(=O)c1ccc(Br)o1 0.00595
O=c1[nH]c(Nc2ccccc2)cc2ccccc12 0.00342
Fc1ccc(-c2nnc(CN3CCN(c4ncc(C(F)(F)F)cc4Cl)CC3)o2)cc1 0.00518
COc1cc(N=c2ssnc2Cl)cc(OC)c1 0.0056
COc1ccc(-c2c(=O)n(OCc3ccccn3)c3ccccc3[n+]2[O-])cc1OC 0.00593
Cc1sc2nc(SCC(=O)N3CCN(CCO)CC3)n(-c3ccccc3)c(=O)c2c1C 0.00574
CC(=O)Nc1cccc(NC(=O)C2CCCN2C(=O)Nc2ccc(C)cc2)c1 (stereo not given) 0.0061
Cc1ccc(C)n1-n1c(C)nc2sc(-c3ccccc3)cc2c1=O 0.00611
O=C1c2ccccc2-c2ccc(C(=O)N3CCOCC3)cc21 0.00393
O=C1NC(c2ccccc2)(C(F)(F)F)SC2=CCCCCN12 (stereo not given) 0.00583
CC1CCCCN1CCNC(=O)C1CCN(S(=O)(=O)c2cccc3cccnc23)CC1 (stereo not given) 0.00613
Cc1ccc(-c2nnc3c4ccccc4c(C)nn23)cc1S(=O)(=O)N1CCN(C)CC1 0.00436
O=S(=O)(c1ccc2c(c1)OCCO2)N1CCC(n2nnc3cc(F)ccc32)CC1 0.00521
O=C(c1ccco1)N1CCN(S(=O)(=O)c2ccc(C3CCCCC3)cc2)CC1 0.00443
CC(=O)c1ccc(NC(=O)CSc2nnc(-c3ccoc3C)n2Cc2ccccc2)cc1 0.00468
Cc1cc(NC(=O)CSc2nnc(COc3cccc(C)c3C)n2Cc2ccco2)no1 0.00725
COc1cccc(NC(=O)C2CCN(c3ncccn3)CC2)c1 0.00449
CC1(C)CN=C(N2CCN(c3ncnc4sc5c(c34)CCCC5)CC2)S1 0.0035
CCOCCn1c(CN2CCN(c3cccc(Cl)c3)CC2)nc2c1c(=O)n(C)c(=O)n2C 0.00703
Clc1ccc(OCCCn2cncn2)cc1Cl 0.00702
CN(CC(=O)Nc1ccc(F)c(Cl)c1)S(=O)(=O)c1cccc2nsnc12 0.00478
O=C(NCc1nc2ccccc2[nH]1)c1ccco1 0.00592
O=C(Cc1cccs1)Nc1ccccc1NC(=O)Cc1cccs1 0.00795
COc1ccc(-c2nnc(SCC(=O)N3CCCCC3)o2)cc1OC 0.00656
CCOC(=O)c1cc2c(=O)n3ccccc3nc2n(CCCOC)c1=NC(=O)C(C)(C)C 0.00456
Cc1onc(-c2ccccc2Cl)c1C(=O)Nc1cnn(Cc2ccccc2)c1 0.00545
CC1Cc2ccccc2N1C(=O)c1cccnc1 (stereo not given) 0.00616
CS(=O)(=O)Nc1ccccc1C(=O)O 0.00253
O=C1CN(C(=O)COC(=O)C23CC4CC(CC(O)(C4)C2)C3)c2ccccc2N1 0.00543
O=C(Nc1ccc(F)cc1)NC1CCN(Cc2nnnn2Cc2ccco2)CC1 0.00571
CCC(=O)c1ccc(OC(=O)c2ccc(Br)o2)cc1 0.00383
Cc1ccc(NC(=O)CCC(=O)OCC(F)(F)C(F)F)cc1 0.00371

Test system: not listed separately
Test: blockers of RIG-like receptor reporter activation – cell-based, Sendai virus stimulus, luciferase, 10K MLSCN set, TLR/RLR signaling modifier project, primary screen (AID 602276);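 also: firefly luciferase from ISG56 promoter only with Renilla not read in this screen; 0% = Sendai virus plus DMSO and 100% = medium plus DMSO without virus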
Details: HEK293 RL24 IRF3 luciferase reporter, at 10 µM, stronger effect = higher value

inhibition, inactive:
O=C(CCn1c(=O)c2ccccc2n(CC(=O)NCCC2=CCCCC2)c1=O)NCc1ccco1 -4.87%
CCOC(=O)N1CCC(n2c(SCC(=O)NCc3ccco3)nc3ccsc3c2=O)CC1 4.14%
CCOC(=O)N1CCC(NC(=O)c2ccc3c(c2)N(CC)CCS3)CC1 12.8%
CC(=O)NC1(C(F)(F)F)NC(=O)N(CC(C)C)C1=O (stereo not given) -14.7%
COc1ccc(CCn2c(-c3ccco3)nc3ccccc3c2=O)cc1OC -9.43%
CCCC(=O)Nc1cc(-c2nnc(OC)c3ccccc23)ccc1N1CCOCC1 22.9%
O=c1oc2ccccc2c(O)c1CN1CCCCC1 15.4%
Nc1nc(N2CCN(C/C=C/c3ccccc3)CC2)nc2ccccc12 4.65%
Cc1ccc(-c2cn3cccnc3n2)cc1NC(=O)c1ccc(Br)o1 -11.9%
O=c1[nH]c(Nc2ccccc2)cc2ccccc12 7.19%
Fc1ccc(-c2nnc(CN3CCN(c4ncc(C(F)(F)F)cc4Cl)CC3)o2)cc1 8.36%
COc1cc(N=c2ssnc2Cl)cc(OC)c1 -6.83%
COc1ccc(-c2c(=O)n(OCc3ccccn3)c3ccccc3[n+]2[O-])cc1OC -2.61%
Cc1sc2nc(SCC(=O)N3CCN(CCO)CC3)n(-c3ccccc3)c(=O)c2c1C 16.8%
CC(=O)Nc1cccc(NC(=O)C2CCCN2C(=O)Nc2ccc(C)cc2)c1 (stereo not given) -9.54%
Cc1ccc(C)n1-n1c(C)nc2sc(-c3ccccc3)cc2c1=O -68%
O=C1c2ccccc2-c2ccc(C(=O)N3CCOCC3)cc21 5.8%
O=C1NC(c2ccccc2)(C(F)(F)F)SC2=CCCCCN12 (stereo not given) -3.83%
CC1CCCCN1CCNC(=O)C1CCN(S(=O)(=O)c2cccc3cccnc23)CC1 (stereo not given) 6.15%
Cc1ccc(-c2nnc3c4ccccc4c(C)nn23)cc1S(=O)(=O)N1CCN(C)CC1 13.3%
O=S(=O)(c1ccc2c(c1)OCCO2)N1CCC(n2nnc3cc(F)ccc32)CC1 17.3%
O=C(c1ccco1)N1CCN(S(=O)(=O)c2ccc(C3CCCCC3)cc2)CC1 -0.0986%
CC(=O)c1ccc(NC(=O)CSc2nnc(-c3ccoc3C)n2Cc2ccccc2)cc1 -9.45%
Cc1cc(NC(=O)CSc2nnc(COc3cccc(C)c3C)n2Cc2ccco2)no1 4.7%
COc1cccc(NC(=O)C2CCN(c3ncccn3)CC2)c1 0.711%
CC1(C)CN=C(N2CCN(c3ncnc4sc5c(c34)CCCC5)CC2)S1 6.95%
CCOCCn1c(CN2CCN(c3cccc(Cl)c3)CC2)nc2c1c(=O)n(C)c(=O)n2C 1.6%
Clc1ccc(OCCCn2cncn2)cc1Cl 10.6%
CN(CC(=O)Nc1ccc(F)c(Cl)c1)S(=O)(=O)c1cccc2nsnc12 -14.7%
O=C(NCc1nc2ccccc2[nH]1)c1ccco1 -2.68%
O=C(Cc1cccs1)Nc1ccccc1NC(=O)Cc1cccs1 9.79%
COc1ccc(-c2nnc(SCC(=O)N3CCCCC3)o2)cc1OC 3.05%
CCOC(=O)c1cc2c(=O)n3ccccc3nc2n(CCCOC)c1=NC(=O)C(C)(C)C 7.96%
Cc1onc(-c2ccccc2Cl)c1C(=O)Nc1cnn(Cc2ccccc2)c1 14.3%
CC1Cc2ccccc2N1C(=O)c1cccnc1 (stereo not given) 14.1%
CS(=O)(=O)Nc1ccccc1C(=O)O 11.5%
O=C1CN(C(=O)COC(=O)C23CC4CC(CC(O)(C4)C2)C3)c2ccccc2N1 8.83%
O=C(Nc1ccc(F)cc1)NC1CCN(Cc2nnnn2Cc2ccco2)CC1 -9.98%
CCC(=O)c1ccc(OC(=O)c2ccc(Br)o2)cc1 10.9%
Cc1ccc(NC(=O)CCC(=O)OCC(F)(F)C(F)F)cc1 3.35%

— PubChem BioAssay
